In publication PMC7819943, “Rice protein-binding microarrays: a tool to detect cis-acting elements near promoter regions in rice”:
Over roughly 68,000 sequences, “fluorescence intensity (a.u.)” has its median near 9,100; the highest 2% begin near 16,000. Only a selection was taken, and the highest values are over-represented in it overall.

target: OsWRKY34 (Oryza sativa, UniProt Q0JBA9 1-250); assay: protein-binding microarray (RPBM); PBS, 2% BSA, 51.3 ng/ul salmon testes DNA, 50 uM zinc acetate, 200 nM TF, 25 C, 1 h; high values mean tight binding; settings: protein: recombinant; tags: N-terminal polyhistidine and DsRed monomer fusion (pET32a); label: CyDye5-dUTP incorporated in the synthesized complementary strand; 3' TTTTT single-stranded linker to array surface; dsDNA, one strand shown
In short: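 The binding signal is fluorescence intensity per array feature (arbitrary units). Readings came from an Axon 4000B scanner after a washed, 2% BSA-blocked, double-stranded custom Agilent array had been incubated for 1 h at 25 °C with 200 nM protein and 50 µM zinc acetate. The protein was a Ni–NTA-purified transcription factor fused N-terminally to polyhistidine and DsRed, expressed in E. coli BL21-CodonPlus.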

Chain of OsWRKY34 (Q0JBA9 entry or part of it): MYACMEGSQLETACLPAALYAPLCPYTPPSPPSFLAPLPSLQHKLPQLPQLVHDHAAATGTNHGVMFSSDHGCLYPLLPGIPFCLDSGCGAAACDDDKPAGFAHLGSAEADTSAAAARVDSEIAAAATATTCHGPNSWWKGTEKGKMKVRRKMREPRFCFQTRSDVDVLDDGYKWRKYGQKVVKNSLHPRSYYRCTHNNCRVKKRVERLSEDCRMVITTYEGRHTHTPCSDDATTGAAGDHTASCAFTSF

| Sequence | binding signal |
| --- | --- |
| CTTCTTCCACTTGAAGCTTTTTCTCTCTTGGTCTTATCCTCGGAGTCACCTAGTGCAG | 9690 fluorescence intensity (a.u.) |
| TGGGGTTTTCTTTTTTGGGTTGGGTTGATCTTTTGGGTGGCGGAGTCACCTAGTGCAG | 36600 fluorescence intensity (a.u.) |
| ACGCGCGCTACATTCTCCACCTCTCCACCATTCCAAACTGCGGAGTCACCTAGTGCAG | 9850 fluorescence intensity (a.u.) |
| GGAGATCCTGAGGCAGCGGGGAGAGGGGAGGTGGGCGATGCGGAGTCACCTAGTGCAG | 10500 fluorescence intensity (a.u.) |
| GTTTATTTGGGTTCTCTTATGTGTTGGTGTGTCGATGACCCGGAGTCACCTAGTGCAG | 8940 fluorescence intensity (a.u.) |
| GCGCCCTCCGACTCCGACGGCTTCTTGTTCTCGTTGACGCCGGAGTCACCTAGTGCAG | 8950 fluorescence intensity (a.u.) |
| CGCCGCCTTTGCCACTATCGCTCCCTCCTCCAGCCGGATCCGGAGTCACCTAGTGCAG | 10600 fluorescence intensity (a.u.) |
| TTTGTTGGTGTTATGTTGACTTTTTTTTGGGAACATTACTCGGAGTCACCTAGTGCAG | 17400 fluorescence intensity (a.u.) |
| GGGAGTAGTATTGATTTGACCATCGTTGACCAAGAATAAGCGGAGTCACCTAGTGCAG | 17400 fluorescence intensity (a.u.) |
| GCAGAGAGAGGGGAGGAGGGTGGGTGGCGGCGGCGGCTAGCGGAGTCACCTAGTGCAG | 14400 fluorescence intensity (a.u.) |
| GCTTGGTCTATAAGTTGCTGCTCTGCCCTGCTCGGCCTCACGGAGTCACCTAGTGCAG | 12000 fluorescence intensity (a.u.) |
| GACACCGTTAACTTTTTAGCATATGTTTGACCGTTCGTCTCGGAGTCACCTAGTGCAG | 10600 fluorescence intensity (a.u.) |
| TGTGGTGTGCTTGAGGTGCTTTTGAGTTTTAAATAGATTACGGAGTCACCTAGTGCAG | 8520 fluorescence intensity (a.u.) |
| GAGGGAGGGAGGGAGGGAGGGCGTGTAGCGTAGTTGGTGTCGGAGTCACCTAGTGCAG | 18800 fluorescence intensity (a.u.) |
| AACGCTATTTATTTTTTAAACATGTTTGATCGTTCGTCTTCGGAGTCACCTAGTGCAG | 10200 fluorescence intensity (a.u.) |
| ATATATATATATATATATATATATATATATATAGGGACAGCGGAGTCACCTAGTGCAG | 9530 fluorescence intensity (a.u.) |
| TTTGGGCCGGGTTTTTGGTTTCTTCCTTTTTTTTTCTGGGCGGAGTCACCTAGTGCAG | 12600 fluorescence intensity (a.u.) |
| TGATCGAGAGAGGTGTTGTTGGAAGCTTGGTTGGTTGGGGCGGAGTCACCTAGTGCAG | 9000 fluorescence intensity (a.u.) |
| ATCCATGGGCCTCGTTGGTTATAGCCTGTGTGCATCAACACGGAGTCACCTAGTGCAG | 8230 fluorescence intensity (a.u.) |
| TACTACTCCCTCCGTTTCAAAATGTTTGACACCGTTGACTCGGAGTCACCTAGTGCAG | 13100 fluorescence intensity (a.u.) |
| CATTCCTATCAAAATCCTACGTTTTTCCTATTCCTACGTTCGGAGTCACCTAGTGCAG | 9840 fluorescence intensity (a.u.) |
| AGGGTTGTGATTGGTTGGGAAGAGAATGTTGGTAGATAAGCGGAGTCACCTAGTGCAG | 9400 fluorescence intensity (a.u.) |

| Sequence | binding signal |
| --- | --- |
| GAATTCTTGTGTTCCAAGCATTTCGATTTGCTCCTCTCTTCGGAGTCACCTAGTGCAG | 9020 fluorescence intensity (a.u.) |
| TATATATATATATATATATATATATATATATGGTGGTGTTCGGAGTCACCTAGTGCAG | 20500 fluorescence intensity (a.u.) |
| CTCGCCATCTCTGCCGCCGGTCCGCCGCCTCGCTCGCTCGCGGAGTCACCTAGTGCAG | 9470 fluorescence intensity (a.u.) |
| GTTGACGTCTCCCAAGTGCCACACCCGCCGCCACGTCACTCGGAGTCACCTAGTGCAG | 8880 fluorescence intensity (a.u.) |
| TGGGTTTGTGGGTTATGTTTCGGTGCGTGCCGATAGTATACGGAGTCACCTAGTGCAG | 14300 fluorescence intensity (a.u.) |
| ACCTTTCTCACTACACGCCATTCCGCTCGCGTCCAATTGTCGGAGTCACCTAGTGCAG | 10100 fluorescence intensity (a.u.) |
| CTCCCTCCGTTTCGAAATGTTTGACGCCGTTGACTTTTTACGGAGTCACCTAGTGCAG | 15900 fluorescence intensity (a.u.) |
| ATCTACTACTATTCTACTCTACTCGCAAGTCTCACAAACACGGAGTCACCTAGTGCAG | 8740 fluorescence intensity (a.u.) |
| ACTCCCTCCGTTTCAAAATGTTTGACACCGTTGACTTTTTCGGAGTCACCTAGTGCAG | 18500 fluorescence intensity (a.u.) |
| GATGGATGGGGTGGGGACTGGGGATGGATGGAGGCGGCGGCGGAGTCACCTAGTGCAG | 21300 fluorescence intensity (a.u.) |
| CTGGGAGGGAGGGGAGGGAGCGCCGCCTTTGCCACTATCGCGGAGTCACCTAGTGCAG | 16900 fluorescence intensity (a.u.) |
| CTTTCTTTCTTTCTTTCTTCTTTTTTTTCTTTTTTTTTTGCGGAGTCACCTAGTGCAG | 8640 fluorescence intensity (a.u.) |
| TATATATATATATATATATATATATATATGTGTGTGTGTGCGGAGTCACCTAGTGCAG | 13700 fluorescence intensity (a.u.) |
| CCCGCTGGTGCACTTCAACGCTACTCCTCTTCGCCGCCAACGGAGTCACCTAGTGCAG | 9270 fluorescence intensity (a.u.) |
| ACCTTTTTAAATATTTGACACTGTCGACTTTTTAGCACATCGGAGTCACCTAGTGCAG | 9730 fluorescence intensity (a.u.) |
| CATCGTTGACCAAGAATAAGAACAGCGAATTTGCATAATGCGGAGTCACCTAGTGCAG | 14700 fluorescence intensity (a.u.) |
| TCTGAGTGGTTCTCTGGGCGTTGTTGGTGCGTTCTTGATCCGGAGTCACCTAGTGCAG | 8900 fluorescence intensity (a.u.) |
| GGGTATATACCGTGACCCTGATCGCCACACCGACCGGATACGGAGTCACCTAGTGCAG | 13600 fluorescence intensity (a.u.) |
| ATTTTACCAGTCTTGGAGATTTTAATCTTGTATAGTTTTCCGGAGTCACCTAGTGCAG | 9110 fluorescence intensity (a.u.) |
| CACCGTTGACTTTTTAGCACATATTTGACCGTTTGTCTTTCGGAGTCACCTAGTGCAG | 39100 fluorescence intensity (a.u.) |
| AGGTTATAAGACGTTTTGACTTTGGTTAAAGTCAAACTACCGGAGTCACCTAGTGCAG | 9600 fluorescence intensity (a.u.) |
